The record followed here is PubChem BioAssay (EPA / NIEHS).

Assay [1] can be described thus: ATG_RORE_CIS: Attagene CIS-FACTORIAL HepG2 Assay for human RAR-related Orphan Receptor Element (RORE) (AID 2282959; active = hit-call score of the fitted dose curve at least 0.9, where 1 is the maximum; inactive = score below 0.9). Conditions: HepG2 Attagene cis-factorial RORE reporter, mRNA; actives raise or lower the signal. Summed up: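 A 24-hour exposure of transfected HepG2 hepatoma cells precedes RNA isolation and reporter RT-PCR. Labeled products are digested with HpaI and resolved by capillary electrophoresis, with gain or loss of signal scored relative to DMSO.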

Assay [2] addresses Nuclear receptor subfamily 1 group I member 3 (Homo sapiens) (UniProt Q14994). Nature of the assay: ATG_CAR_TRANS: Attagene TRANS-FACTORIAL HepG2 Assay for human Constitutive Androstane Receptor (CAR) (AID 2282969).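 Also: activators raise reporter mRNA above DMSO so AC50 marks induction.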 Conditions: HepG2 Attagene TRANS-FACTORIAL CAR reporter. Summed up: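 Signal is reporter mRNA induction relative to DMSO, measured 24 h after dosing by RT-PCR with fluorescent primer extension and capillary electrophoresis. Human HepG2 liver cells carried transiently transfected chimeric NR-Gal4/GAL4-UAS reporter constructs.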

The target of assay [3] is human Retinoid X Receptor beta (RXRb), RXRB (gene 6257) (UniProt P28702). Nature of the assay: ATG_RXRb_TRANS: Attagene TRANS-FACTORIAL HepG2 Assay for human Retinoid X Receptor beta (RXRb) (AID 2283013). The gist of the method: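 Readout is reporter transcript induction after 24 h dosing. It is measured by RT-PCR of total RNA followed by fluorescent capillary electrophoresis. HepG2 liver cells carry transfected multiple reporter units driven by an exogenous RXRb-Gal4 fusion; activity is relative to DMSO.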

Assay [4] in a line: ATG_ERE_CIS: Attagene CIS-FACTORIAL HepG2 Assay for Estrogen Response Element (ERE) (AID 2282940; active = hit-call score of the fitted dose curve at least 0.9, where 1 is the maximum; inactive = score below 0.9). As to conditions: HepG2 ERE cis-reporter, Attagene RNA transcript; actives raise or lower the signal. Summed up: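 HepG2 cells transiently transfected with cis-promoter-driven multiplexed reporter transcription units report endogenous TF activity. After 24 h compound exposure, reporter mRNA is quantified by RT-PCR with capillary electrophoresis fluorescence; bidirectional fitting versus DMSO baseline.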

The nature of assay [5]: ATG_M_19_TRANS: Attagene TRANS-FACTORIAL HepG2 Assay for M19 Transcription Factor (Internal Marker) (AID 2282974). Conditions: HepG2 Attagene TRANS-FACTORIAL M19 internal marker reporter. The gist of the method: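 Transfected HepG2 (GAL4-UAS MRTUs), 24 h compound, TriZol RNA, DNase-treated RT, reporter PCR, FAM label, HpaI digest, CE fluorescence; gain vs DMSO.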
A short description of assay [6]: ATG_GAL4_TRANS: Attagene TRANS-FACTORIAL HepG2 Assay for GAL4 (Internal Marker) (AID 2282976). As to conditions: HepG2 Attagene TRANS GAL4 internal marker reporter. The gist of the method:
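Fluorescence from capillary electrophoresis of labelled RT-PCR products quantifies reporter mRNA induction after 24 h dosing of HepG2 cells carrying transfected GAL4-UAS reporter transcription units. Vehicle DMSO serves as baseline.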

Assay [7] deals with Glucocorticoid receptor (Homo sapiens) (UniProt P04150). Nature of the assay: ATG_GR_TRANS: Attagene TRANS-FACTORIAL HepG2 Assay for human Glucocorticoid Receptor (GR) (AID 2282978).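 Also: activators score as hits since higher reporter transcript over DMSO is fitted.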 As to conditions: HepG2 Attagene TRANS GR reporter, mRNA transcription. Summed up:
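After 24 h incubation with test chemical, transfected HepG2 cells were lysed for RNA; reporter cDNA was amplified, FAM-labelled, HpaI-digested and sized on a capillary analyser. Signal gain relative to DMSO was scored.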

Assay [8] addresses Oxysterols receptor LXR-alpha (Homo sapiens) (UniProt Q13133). Nature of the assay: ATG_LXRa_TRANS: Attagene TRANS-FACTORIAL HepG2 Assay for human Liver X Receptor alpha (LXRa) (AID 2282980). As to conditions: HepG2 Attagene TRANS reporter, LXRa transactivation. Summed up: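 Transient HepG2 transfectants, 24 h dosing, RT-PCR/CE mRNA reporter quantitation; gain-of-signal vs DMSO.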

The target of assay [9] is human RAR-related Orphan Receptor beta (RORb), RORB (gene 6096) (UniProt Q92753). Nature of the assay: ATG_RORb_TRANS: Attagene TRANS-FACTORIAL HepG2 Assay for human RAR-related Orphan Receptor beta (RORb) (AID 2283010). The gist of the method: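 Read-out is reporter mRNA induction, quantified by RT-PCR with fluorescent capillary electrophoresis, 24 h post-dose in transiently transfected HepG2 expressing exogenous NR-Gal4 chimera. Activity fitted upward versus DMSO.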

In assay [10] the target is human Vitamin D Receptor (VDR), VDR (gene 7421) (UniProt P11473). Nature of the assay: ATG_VDR_TRANS: Attagene TRANS-FACTORIAL HepG2 Assay for human Vitamin D Receptor (VDR) (AID 2283022). Summed up: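 Fluorescence of labelled reporter cDNA fragments, resolved by capillary electrophoresis, gives mRNA induction after 24 h treatment of HepG2 cells carrying transfected Gal4-fusion reporter units. Activity is fitted in the positive direction with DMSO as baseline.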

In assay [11] the target is Cellular tumor antigen p53 (Homo sapiens) (UniProt P04637). Nature of the assay: TOX21_p53_BLA_p3_ratio: Tox21 HCT-116 p53 Agonism Beta-lactamase Assay, Ratio, Phase 3 (AID 2283596). Summed up: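 Cells were seeded at 4000/well, rested 5 h at 37C, then dosed with DMSO compound solutions (217-fold dilution) for 16 h. CCF4-AM substrate was loaded for 2 h at room temperature, and the 460/530 nm emission ratio was fitted for gain of signal versus DMSO.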

The target is the same in assay [12]. Nature of the assay: TOX21_p53_BLA_p4_ratio: Tox21 HCT-116 p53 Agonism Beta-lactamase Assay, Ratio, Phase 4 (AID 2283601). The gist of the method:
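Signal is the blue/green (460nm/530nm) ratio of cleaved versus uncleaved CCF4-AM substrate, read after 2 h substrate loading. Cells were HCT116 carrying the p53-responsive beta-lactamase reporter, dosed 16 h at 37C, 5% CO2; CellTiter-Glo measured in parallel.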

The target in assay [13] is human Peroxisome Proliferator-activated Receptor delta (PPARd), PPARD (gene 5467) (UniProt Q03181). Nature of the assay: ATG_PPARd_TRANS: Attagene TRANS-FACTORIAL HepG2 Assay for human Peroxisome Proliferator-activated Receptor delta (PPARd) (AID 2283002). The gist of the method: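 Read-out is induced reporter mRNA, quantified by RT-PCR with fluorescent labelling and capillary electrophoresis after 24 h dosing. Cells are HepG2 transiently carrying multiple GAL4-UAS reporter units driven by exogenous NR-GAL4 chimeras; DMSO serves as baseline.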

Assay [14] is described as follows: TOX21_p53_BLA_p3_viability: Viability Assessment in the Tox21 HCT-116 p53 Agonism Beta-lactamase Assay, Phase 3 (AID 2283593).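 Also: cells exposed to compound for 16 h before reading.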 Summed up:
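Cellular ATP was quantified by CellTiter-Glo luminescence, read after 30 min at room temperature. Beforehand, HCT116 cells (4000/well) received compound 5 h post-seeding, 217-fold diluted from DMSO, then incubated 16 h at 37C.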

Assay [15] can be described thus: TOX21_p53_BLA_p4_viability: Viability Assessment in the Tox21 HCT-116 p53 Agonism Beta-lactamase Assay, Phase 4 (AID 2283597).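 Also: hits lower the luminescence signal meaning cytotoxicity.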 The gist of the method:
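Viability is taken as cellular ATP: after 16 h compound exposure of HCT116 cells and a 2 h room-temperature CCF4-AM substrate step, CellTiter-Glo reagent is added and luminescence is measured 30 min later.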

In assay [16] the target is Bile acid receptor (Homo sapiens) (UniProt Q96RI1). Nature of the assay: ATG_IR1_CIS: Attagene CIS-FACTORIAL HepG2 Assay for human Nuclear Receptor Subfamily 1 Group H Member 4 (NR1H4), IR1 submotif (AID 2282946; active = hit-call score of the fitted dose curve at least 0.9, where 1 is the maximum; inactive = score below 0.9). Conditions: IR1 reporter transcription, actives raise or lower the signal. Summed up: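 HepG2 cells transiently transfected with multiplexed cis-element reporter units read endogenous transcription factor activity. After 24 h compound exposure, reporter mRNA was quantified by RT-PCR, fluorescent labelling, HpaI digestion and capillary electrophoresis; bidirectional fitting versus DMSO baseline.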

For assay [17] the target is unchanged. Nature of the assay: ATG_FXR_TRANS: Attagene TRANS-FACTORIAL HepG2 Assay for Farnesoid X Receptor (FXR) (AID 2282979).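 Also: hits raise reporter mRNA above DMSO so AC50 marks FXR activation.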 As to conditions: HepG2 Attagene TRANS FXR-GAL4 reporter transcription. The gist of the method:
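Chimeric FXR-GAL4 activity in transiently transfected human HepG2 liver cells is scored as induction of reporter mRNA after 24 h of dosing. Detection uses RT-PCR with fluorescent labelling and capillary electrophoresis, with DMSO serving as baseline.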

The target of assay [18] is Peroxisome proliferator-activated receptor gamma (Homo sapiens) (UniProt P37231). Nature of the assay: ATG_PPARg_TRANS: Attagene TRANS-FACTORIAL HepG2 Assay for human Peroxisome Proliferator-activated Receptor-gamma (PPARg) (AID 2283007). The gist of the method: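 Twenty-four hours after chemical dosing of transiently transfected HepG2 cells, isolated RNA was converted to cDNA, reporter sequences amplified and 6-FAM-labelled, then HpaI-digested and analysed by capillary electrophoresis. Signal increase against DMSO was fitted.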

Assay [19] in a line: TOX21_p53_BLA_p2_viability: Viability Assessment in the Tox21 HCT-116 p53 Agonism Beta-lactamase Assay, Phase 2 (AID 2283591).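 Also: compound exposure lasted 16 h at 37 °C; actives lower the ATP signal meaning cytotoxicity.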 Summed up:
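Cytotoxicity readout: CellTiter-Glo ATP luminescence, 30 min at room temperature, after the beta-lactamase read. Cells were HCT116 exposed 16 h at 37C to compounds pin-transferred at 217-fold dilution from DMSO stocks.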

A short description of assay [20]: ATG_PBREM_CIS: Attagene CIS-FACTORIAL HepG2 Assay for human Phenobarbital-responsive Enhancer Module (PBREM) (AID 2282955; active = hit-call score of the fitted dose curve at least 0.9, where 1 is the maximum; inactive = score below 0.9). Conditions: HepG2 PBREM cis-reporter, Attagene multiplexed transcription; actives raise or lower the signal. Summed up: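 Measures endogenous factor action on a phenobarbital-responsive enhancer module. HepG2 transiently carrying cis reporters, 24 h treatment, mRNA read-out by RT-PCR plus capillary electrophoresis.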

Results filed as inconclusive are left out. Some structures have more than one record in an assay (separate samples or runs), and their calls can disagree. Activity calls are given as the source filed them. The calls were made as follows, unless noted: active = hit-call score of the fitted dose curve at least 0.9, where 1 is the maximum; inconclusive = response in the unintended direction; inactive = score below 0.9.

Cellular tumor antigen p53 (Homo sapiens), sequence (P04637 whole entry, looked up): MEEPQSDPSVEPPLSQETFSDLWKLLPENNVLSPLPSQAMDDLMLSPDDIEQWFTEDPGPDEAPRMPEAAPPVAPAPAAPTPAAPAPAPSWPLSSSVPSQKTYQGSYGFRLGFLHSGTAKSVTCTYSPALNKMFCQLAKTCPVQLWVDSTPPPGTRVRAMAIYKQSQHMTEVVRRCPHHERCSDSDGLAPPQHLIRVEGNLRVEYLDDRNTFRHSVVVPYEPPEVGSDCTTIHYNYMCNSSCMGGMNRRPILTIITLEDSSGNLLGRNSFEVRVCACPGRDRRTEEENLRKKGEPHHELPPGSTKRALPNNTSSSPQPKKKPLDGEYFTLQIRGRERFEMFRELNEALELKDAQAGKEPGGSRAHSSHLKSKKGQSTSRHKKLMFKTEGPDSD
Nuclear receptor subfamily 1 group I member 3 (Homo sapiens), sequence (Q14994 whole entry, looked up, the tested form may be a part): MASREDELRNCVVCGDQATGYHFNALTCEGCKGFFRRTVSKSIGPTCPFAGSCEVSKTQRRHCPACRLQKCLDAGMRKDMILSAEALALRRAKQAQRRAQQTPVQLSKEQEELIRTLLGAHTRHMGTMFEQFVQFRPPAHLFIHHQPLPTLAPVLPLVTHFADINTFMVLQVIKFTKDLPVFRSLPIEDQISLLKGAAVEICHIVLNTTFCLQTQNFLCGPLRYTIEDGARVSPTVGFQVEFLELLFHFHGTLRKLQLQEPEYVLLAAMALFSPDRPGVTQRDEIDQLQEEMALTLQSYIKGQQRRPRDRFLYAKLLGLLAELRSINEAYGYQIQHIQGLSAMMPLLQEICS
Peroxisome proliferator-activated receptor gamma (Homo sapiens), sequence (P37231 whole entry, looked up): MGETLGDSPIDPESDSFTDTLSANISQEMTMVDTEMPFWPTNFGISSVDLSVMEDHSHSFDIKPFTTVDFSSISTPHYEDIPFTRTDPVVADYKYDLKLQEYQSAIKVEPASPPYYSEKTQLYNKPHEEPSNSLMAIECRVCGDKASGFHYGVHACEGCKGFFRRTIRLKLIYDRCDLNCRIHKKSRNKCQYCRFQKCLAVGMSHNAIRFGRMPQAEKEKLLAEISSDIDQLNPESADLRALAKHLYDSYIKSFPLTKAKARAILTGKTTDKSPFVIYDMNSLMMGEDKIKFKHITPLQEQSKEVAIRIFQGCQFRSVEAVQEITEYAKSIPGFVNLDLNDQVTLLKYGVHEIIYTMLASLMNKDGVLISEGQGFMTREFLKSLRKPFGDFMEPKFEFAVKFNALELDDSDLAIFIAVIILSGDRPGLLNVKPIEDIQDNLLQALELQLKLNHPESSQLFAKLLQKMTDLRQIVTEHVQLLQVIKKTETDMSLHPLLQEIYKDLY
human RAR-related Orphan Receptor beta (RORb), RORB (gene 6096), sequence (Q92753 whole entry, looked up, the tested form may be a part): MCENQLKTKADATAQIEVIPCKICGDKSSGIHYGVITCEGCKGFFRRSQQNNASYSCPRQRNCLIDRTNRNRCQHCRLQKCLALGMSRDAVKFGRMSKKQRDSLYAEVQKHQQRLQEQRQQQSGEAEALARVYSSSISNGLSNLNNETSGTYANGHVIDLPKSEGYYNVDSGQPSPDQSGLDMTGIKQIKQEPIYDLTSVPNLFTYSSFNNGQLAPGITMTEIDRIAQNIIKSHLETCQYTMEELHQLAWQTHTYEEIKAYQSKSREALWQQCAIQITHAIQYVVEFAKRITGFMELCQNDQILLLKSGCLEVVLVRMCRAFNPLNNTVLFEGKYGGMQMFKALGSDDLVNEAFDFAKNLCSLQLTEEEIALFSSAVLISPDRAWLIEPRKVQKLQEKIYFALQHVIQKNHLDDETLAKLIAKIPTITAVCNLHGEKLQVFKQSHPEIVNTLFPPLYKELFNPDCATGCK
Bile acid receptor (Homo sapiens), sequence (Q96RI1 whole entry, looked up): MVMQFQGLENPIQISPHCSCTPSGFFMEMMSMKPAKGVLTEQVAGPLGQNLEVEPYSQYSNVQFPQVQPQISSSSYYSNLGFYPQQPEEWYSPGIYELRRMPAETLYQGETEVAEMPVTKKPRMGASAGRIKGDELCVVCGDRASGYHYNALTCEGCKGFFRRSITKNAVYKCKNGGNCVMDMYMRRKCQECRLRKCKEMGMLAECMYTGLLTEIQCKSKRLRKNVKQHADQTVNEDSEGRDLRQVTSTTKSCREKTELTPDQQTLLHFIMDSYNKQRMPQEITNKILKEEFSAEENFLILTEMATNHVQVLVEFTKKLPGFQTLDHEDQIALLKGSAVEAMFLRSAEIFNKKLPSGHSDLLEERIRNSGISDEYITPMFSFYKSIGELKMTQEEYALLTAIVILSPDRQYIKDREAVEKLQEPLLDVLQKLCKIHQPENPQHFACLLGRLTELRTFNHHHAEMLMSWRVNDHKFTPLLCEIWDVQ
Oxysterols receptor LXR-alpha (Homo sapiens), sequence (Q13133 whole entry, looked up): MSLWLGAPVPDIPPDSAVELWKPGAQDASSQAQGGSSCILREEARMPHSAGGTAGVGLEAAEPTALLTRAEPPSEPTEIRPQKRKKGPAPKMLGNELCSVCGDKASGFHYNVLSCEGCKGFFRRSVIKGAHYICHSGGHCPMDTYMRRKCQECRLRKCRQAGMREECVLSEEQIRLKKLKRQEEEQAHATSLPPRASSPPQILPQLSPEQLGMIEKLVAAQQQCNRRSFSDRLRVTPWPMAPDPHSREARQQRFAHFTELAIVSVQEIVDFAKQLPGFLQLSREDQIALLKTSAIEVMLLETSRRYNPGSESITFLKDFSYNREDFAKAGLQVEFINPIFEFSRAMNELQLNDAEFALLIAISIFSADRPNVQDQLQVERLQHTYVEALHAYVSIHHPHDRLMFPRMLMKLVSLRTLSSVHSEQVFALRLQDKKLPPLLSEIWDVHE
human Peroxisome Proliferator-activated Receptor delta (PPARd), PPARD (gene 5467), sequence (Q03181 whole entry, looked up, the tested form may be a part): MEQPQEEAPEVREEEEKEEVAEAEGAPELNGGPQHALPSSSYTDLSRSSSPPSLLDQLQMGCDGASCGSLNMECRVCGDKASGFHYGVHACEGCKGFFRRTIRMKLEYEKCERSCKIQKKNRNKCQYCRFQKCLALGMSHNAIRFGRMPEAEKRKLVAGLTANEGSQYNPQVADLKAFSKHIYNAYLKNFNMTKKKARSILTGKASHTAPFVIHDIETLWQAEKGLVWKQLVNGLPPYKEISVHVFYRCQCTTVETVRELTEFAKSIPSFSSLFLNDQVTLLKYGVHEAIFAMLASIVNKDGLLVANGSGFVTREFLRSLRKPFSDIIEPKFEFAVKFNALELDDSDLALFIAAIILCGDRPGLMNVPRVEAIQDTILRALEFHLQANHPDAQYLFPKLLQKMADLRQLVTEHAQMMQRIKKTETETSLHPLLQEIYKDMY
human Retinoid X Receptor beta (RXRb), RXRB (gene 6257), sequence (P28702 whole entry, looked up, the tested form may be a part): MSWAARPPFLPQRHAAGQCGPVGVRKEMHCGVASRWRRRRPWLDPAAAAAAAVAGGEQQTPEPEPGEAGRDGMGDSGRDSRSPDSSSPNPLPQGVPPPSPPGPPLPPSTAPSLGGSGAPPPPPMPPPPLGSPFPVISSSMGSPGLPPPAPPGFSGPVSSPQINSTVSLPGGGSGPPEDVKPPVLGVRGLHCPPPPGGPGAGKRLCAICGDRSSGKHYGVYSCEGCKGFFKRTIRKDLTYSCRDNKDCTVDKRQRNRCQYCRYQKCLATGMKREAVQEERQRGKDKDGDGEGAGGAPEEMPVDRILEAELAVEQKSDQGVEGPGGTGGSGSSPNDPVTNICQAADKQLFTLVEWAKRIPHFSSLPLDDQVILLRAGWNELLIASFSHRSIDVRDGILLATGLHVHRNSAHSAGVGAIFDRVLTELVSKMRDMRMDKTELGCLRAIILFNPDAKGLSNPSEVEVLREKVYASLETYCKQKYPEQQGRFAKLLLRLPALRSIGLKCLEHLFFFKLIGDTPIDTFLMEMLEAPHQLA
Glucocorticoid receptor (Homo sapiens), sequence (P04150 whole entry, looked up): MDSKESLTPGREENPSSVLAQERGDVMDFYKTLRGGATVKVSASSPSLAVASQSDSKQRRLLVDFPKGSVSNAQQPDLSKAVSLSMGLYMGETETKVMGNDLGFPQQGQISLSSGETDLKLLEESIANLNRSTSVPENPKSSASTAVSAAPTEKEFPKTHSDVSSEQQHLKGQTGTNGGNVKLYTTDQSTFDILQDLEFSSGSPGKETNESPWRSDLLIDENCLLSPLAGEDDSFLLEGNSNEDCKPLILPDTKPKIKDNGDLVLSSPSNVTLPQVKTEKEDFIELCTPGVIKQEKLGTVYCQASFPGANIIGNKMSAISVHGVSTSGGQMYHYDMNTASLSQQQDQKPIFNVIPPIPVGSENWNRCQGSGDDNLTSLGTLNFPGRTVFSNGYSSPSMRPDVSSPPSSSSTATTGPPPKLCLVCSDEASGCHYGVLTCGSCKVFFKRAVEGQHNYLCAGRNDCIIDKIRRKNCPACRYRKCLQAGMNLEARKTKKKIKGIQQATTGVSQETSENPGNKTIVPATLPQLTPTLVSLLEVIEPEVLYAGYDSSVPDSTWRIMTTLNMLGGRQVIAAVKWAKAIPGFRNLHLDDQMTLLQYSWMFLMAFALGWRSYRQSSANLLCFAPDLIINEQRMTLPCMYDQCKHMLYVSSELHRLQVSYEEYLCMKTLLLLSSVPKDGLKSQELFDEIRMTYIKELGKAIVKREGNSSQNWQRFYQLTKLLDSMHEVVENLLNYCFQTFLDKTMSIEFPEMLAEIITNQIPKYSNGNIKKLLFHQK
human Vitamin D Receptor (VDR), VDR (gene 7421), sequence (P11473 whole entry, looked up, the tested form may be a part): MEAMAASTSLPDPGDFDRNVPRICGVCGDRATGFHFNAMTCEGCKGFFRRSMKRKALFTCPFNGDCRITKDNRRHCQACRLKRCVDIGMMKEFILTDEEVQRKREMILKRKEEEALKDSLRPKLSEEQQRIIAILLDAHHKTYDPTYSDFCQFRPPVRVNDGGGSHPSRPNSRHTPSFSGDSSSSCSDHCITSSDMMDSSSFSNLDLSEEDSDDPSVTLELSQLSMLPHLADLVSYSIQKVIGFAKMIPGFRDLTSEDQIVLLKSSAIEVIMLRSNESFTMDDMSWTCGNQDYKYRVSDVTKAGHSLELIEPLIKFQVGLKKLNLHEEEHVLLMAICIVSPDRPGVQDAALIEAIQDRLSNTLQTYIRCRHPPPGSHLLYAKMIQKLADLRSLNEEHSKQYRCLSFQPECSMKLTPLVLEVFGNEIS

As for `NNc1ccccc1`, the result in assay [1], in assay [2] and in assay [3] was inactive.

Take `C=C(Cl)CCl`: the result in assay [4], in assay [1], in [5], in assay [6], in assay [7] and in assay [8] was inactive. For the same compound, the outcome in assay [9], in assay [3], in [10], in assay [11] and in assay [12] was inactive.

With `C=CC(=O)OCCO`, the AC50 in assay [1] was 59.1 µM (active). For the same compound, the call in [13], in assay [9], in assay [10], in assay [14], in assay [11] and in assay [12] was inactive.

Turning to `Nc1ccc([N+](=O)[O-])cc1N`, the compound was classed as inactive in assay [6], in [8], in assay [13], in assay [9], in assay [3] and in assay [10]. Besides, the compound was classed as inactive in [14], in [11], in [15] and in [12].

Regarding `Oc1ccc(C2(c3ccc(O)cc3)c3ccccc3-c3ccccc32)cc1`, the result in [4], in assay [16], in assay [6], in assay [7], in assay [17] and in assay [8] was inactive. Also, the compound was classed as inactive in assay [18], in assay [19] and in assay [15]. Further, the AC50 in assay [1] is 18.6 µM (active); in assay [14], 0.237 µM (active); in assay [11] it was 0.906 µM (active); in assay [12] it was 67.8 µM (active).

On to `O=c1[nH]c(Cl)c(Cl)cc1Cl`, for which the outcome in assay [16], in [20], in assay [1], in [2], in assay [5] and in assay [17] was inactive. Moreover, the outcome in [13], in assay [9], in [3], in [10], in assay [11] and in assay [15] was inactive. For the same compound, the result in [12] was inactive. Further, the AC50 in assay [18] is 14.2 µM (active).

Consider `CN1C[C@H](C(=O)N[C@]2(C)O[C@@]3(O)[C@@H]4CCCN4C(=O)[C@H](Cc4ccccc4)N3C2=O)C=C2c3cccc4[nH]cc(c34)C[C@H]21`, for which the compound was classed as inactive in assay [4], in assay [16], in [20], in [1], in assay [5] and in assay [6]. In addition, the outcome in assay [7], in assay [17], in [10], in [19], in [14] and in [15] was inactive. Moreover, the outcome in assay [12] was inactive. Further, in assay [15], the AC50 was 71.4 µM (active).

In the case of `O=P(O)(Oc1ccccc1)Oc1ccccc1`, the compound was called inactive in assay [4], in [16], in assay [2], in [6], in [7] and in [17]. Also, the result in [8], in assay [18], in assay [3], in assay [10], in assay [19] and in assay [11] was inactive. Also, in assay [12], the outcome was inactive.

As usually defined, the AC50 is the concentration giving half of the maximal activity seen.
